High-throughput results: PubChem, National Center for Advancing Translational Sciences (NCATS)
Most compounds without a hit are left out; they make up all but 8% or so of the library.
HT1080 IDH1KD tx = HT-1080 IDH1 knockdown cell toxicity (counter line); HT-1080 IDH1 knockdown viability, ATP luminescence, 48 h; Potency, µM (top dose mostly 46.1 µM), inactives show top-dose activity, negative = toxicity, usual class: cytotoxic; 360,000 compounds, 2% hits; AID 686971;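 further: 0% = DMSO wells and -100% = cell-free medium wells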
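After a 2 h attachment period, IDH1KD HT-1080 cells took pin-transferred compound for 48 h at 37 °C; ATP-based luminescence after 10 min room-temperature reagent incubation reported viability.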
MCF10A rereplic = induces DNA re-replication in MCF 10a normal breast cells; MCF 10A DNA re-replication, Hoechst nuclear intensity, 48 h; Potency, µM (titrated, usually from 46.1 µM), for inactives: at the top dose activity, positive = re-replication, most hits filed as activators; 350,000 compounds, 2.9% hits; AID 624296; further: % of control where 0% means no effect; nearly all actives have a fitted effect of over 50% in size
HT1080-NT tox = kills 2HG-producing HT-1080-NT fibrosarcoma cells. HT-1080-NT fibrosarcoma viability, CellTiter-Glo ATP luminescence, 48 h. Potency, µM (doses to about 46.1 µM), without a hit: at the highest dose activity, negative = less viability, hits mostly cytotoxic. 360,000 compounds, 1.6% hits;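 further: NT is the 2HG producing partner of a matched IDH1 knockdown line; 0% = DMSO-treated cells and -100% = media-only wells without cells; nearly all actives have a fitted effect of over 55% in size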
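HT-1080-NT fibrosarcoma cells (2HG-overproducing), 750 cells/well in RPMI with 5% FBS, dosed after 2 h and incubated 48 h at 37C. CellTiter-Glo luminescence normalized to DMSO and no-cell wells; concentration-response curves fitted and classed.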
SW480 rereplic = DNA re-replication induction in SW480 cells; SW480 DNA re-replication, Hoechst DNA content imaging, 48 h; Potency, µM (top dose mostly 46.1 µM), for inactives: top-dose re-replication activation, most hits filed as activators; 340,000 compounds, 1.8% hits; further: % of control where 0% means no effect; nearly all actives have a fitted effect of over 55% in size
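Cells (250 per well) received 23 nL compound or DMSO by pin tool and were kept 48 hr at 37 C, 5% CO2. Nuclei were then stained with Hoechst for 40 min and scanned for DNA content.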
KB-3-1 cytotox = KB-3-1 parental cell cytotoxicity. KB-3-1 viability, CellTiter-Glo ATP luminescence, 72 h. 400,000 compounds, 1.4% hits. Potency, µM (titrated, usually from 46.1 µM), most hits filed as cytotoxic; further: on the % scale 0 is the no-effect control and ±100 the full control effect; nearly all actives have a fitted effect of over 60% in size
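Screening of KB-3-1 cells (DMEM, 10% FBS, phenol-red free) ran from lowest to highest compound concentration; after 72 h at 37 °C viability was read luminescently and curves fitted.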
KB-V1 cytotox = KB-V1 MDR subline cytotoxicity | KB-V1 MDR cells viability, CellTiter-Glo, 72 h | Potency, µM (top dose mostly 46.1 µM), hits mostly cytotoxic | 400,000 compounds, 3.4% hits | AID 1347076; further: on the % scale 0 is the no-effect control and ±100 the full control effect; nearly all actives have a fitted effect of over 60% in size
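Following 72 h at 37 degrees C with compound, KB-V1 cell viability was read by CellTiter-Glo luminescence, medium being phenol-red-free DMEM plus 10% FBS; concentration-response parameters came from normalized, curve-fitted qHTS data.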
Active calls of the source: *; [ ] = dose if it differs, or a comment. The call rests on the fitted dose curve; in most records, active means well fitted curve in the direction sought with a large enough effect; inconclusive means small, poorly fitted or top-dose-only effect, or another doubt; inactive means no such curve, though single readings can be large; an effect the other way counts as inactive or inconclusive. Potency means the concentration at half of the fitted maximal effect.

O=P(OC1CCCCC1)(OC1CCCCC1)C(O)c1ccc(Cl)cc1Cl (stereo unspecified) was read as HT1080 IDH1KD tx 15%, MCF10A rereplic -109%[0.0737 µM], HT1080-NT tox 0%, SW480 rereplic inconclusive, KB-3-1 cytotox inactive and KB-V1 cytotox inactive.
COC(=O)C1=C(c2ccccc2OCc2ccccc2)C[C@@H]2CC[C@H]1N2C(=O)NCCOc1ccccc1 was read as HT1080 IDH1KD tx -17%, MCF10A rereplic inconclusive, HT1080-NT tox 1%, SW480 rereplic 12%, KB-3-1 cytotox inconclusive and KB-V1 cytotox inconclusive.
Screening O=C(c1ccc2nc3ccc(Cl)cc3c(=O)n2c1)N1CCC2(CC1)OCCO2 returned HT1080 IDH1KD tx -1%, MCF10A rereplic -4%, HT1080-NT tox 11%, SW480 rereplic -1%, KB-3-1 cytotox inactive and KB-V1 cytotox 21µM*.
CCOC(=O)[C@]12Cc3ccccc3[C@H]1N(C(C)C)C(=O)c1cc(OC)ccc12 was read as HT1080 IDH1KD tx 16µM*, HT1080-NT tox inconclusive, KB-3-1 cytotox 3.7µM* and KB-V1 cytotox 4.1µM*.
Screening Nc1c(C(=O)Nc2ccc(Cl)cc2)sc2nc3c(cc12)N1CCC3CC1 returned KB-3-1 cytotox inactive and KB-V1 cytotox 7.3µM*.
For C[C@]12CCC3C(CC[C@H]4CC(O)CC[C@]34C)C1CC/C2=N/NC(=O)c1ccncc1 (stereo partly specified) the results were HT1080 IDH1KD tx -1%, MCF10A rereplic inconclusive, HT1080-NT tox -24%, SW480 rereplic 12%, KB-3-1 cytotox inactive and KB-V1 cytotox inactive.
For Cc1cccc(N2CCN(C(=O)c3ccc(CNc4c(N5CCC(C)CC5)c(=O)c4=O)cc3)CC2)c1C the results were HT1080 IDH1KD tx -2%, MCF10A rereplic -9%, HT1080-NT tox -1%, SW480 rereplic 5%, KB-3-1 cytotox inactive and KB-V1 cytotox inactive.
`O=C(N1CCCCCC1)N1CC1` gave HT1080 IDH1KD tx -1%, MCF10A rereplic 1%, HT1080-NT tox -3%, SW480 rereplic 0%, KB-3-1 cytotox inactive and KB-V1 cytotox inactive.
`ClCCN(CCCl)c1ccc(C=NNc2ncccn2)cc1` gave HT1080 IDH1KD tx -20%, MCF10A rereplic inconclusive, HT1080-NT tox -17%, SW480 rereplic inconclusive, KB-3-1 cytotox inactive and KB-V1 cytotox inactive.
`C=C1C(O)(c2ccccc2)C2CC[N+]1(C)CC2` (stereo unspecified) gave HT1080 IDH1KD tx 2%, MCF10A rereplic inconclusive, HT1080-NT tox 14%, SW480 rereplic 1.2µM*, KB-3-1 cytotox inactive and KB-V1 cytotox inactive.
`COC(=O)C1=C(c2ccccc2OCc2ccccc2)C[C@@H]2CC[C@H]1N2C(=O)NCCOc1ccc(OC)cc1` gave HT1080 IDH1KD tx -6%, MCF10A rereplic 6.5µM*, HT1080-NT tox -4%, SW480 rereplic inconclusive, KB-3-1 cytotox inactive and KB-V1 cytotox inactive.
CCOc1ccc(/C=C/C(=O)C(C(N)=O)=C2SCCS2)cc1 was read as HT1080 IDH1KD tx -1%, MCF10A rereplic inconclusive, HT1080-NT tox -5%, SW480 rereplic 13%, KB-3-1 cytotox inconclusive and KB-V1 cytotox inconclusive.
Cc1cc(-n2c(/C=C/c3cccs3)nc3ccccc3c2=O)ccc1Br was read as KB-3-1 cytotox inactive and KB-V1 cytotox inactive.
Screening CCCCn1c(=O)c(C(=O)Nc2ccccc2C)c(O)c2ccccc21 returned HT1080 IDH1KD tx 6%, MCF10A rereplic -5%, HT1080-NT tox 1%, SW480 rereplic 0%, KB-3-1 cytotox inactive and KB-V1 cytotox inactive.
`COC(=O)C1=C(c2ccc(OCc3ccccc3)cc2)C[C@@H]2CC[C@H]1N2C(=O)NCCc1ccc(F)cc1` gave HT1080 IDH1KD tx inconclusive, HT1080-NT tox -20%, KB-3-1 cytotox inconclusive and KB-V1 cytotox 16µM*.
`COC(=O)C1=C(c2ccc(OCc3ccccc3)cc2)C[C@@H]2CC[C@H]1N2C(=O)NCCCCc1ccccc1` gave HT1080 IDH1KD tx -11%, HT1080-NT tox -21%, KB-3-1 cytotox inconclusive and KB-V1 cytotox inconclusive.
Screening c1ccc2c(c1)[IH]c1ccccc1-2 returned HT1080 IDH1KD tx 0.46µM*, MCF10A rereplic -13%, HT1080-NT tox 0.46µM*, SW480 rereplic inconclusive, KB-3-1 cytotox inconclusive and KB-V1 cytotox inconclusive.
For O=CC=O the results were MCF10A rereplic 2% and SW480 rereplic -9%.
Cc1ccc(OCC(=O)Nc2ccc(Cl)cc2C(=O)c2ccccc2)c(Br)c1 was read as KB-3-1 cytotox inactive and KB-V1 cytotox inactive.
`O=C(CCl)NN=C(c1ccccc1)c1ccccc1` gave HT1080 IDH1KD tx -6%, MCF10A rereplic 15µM*, HT1080-NT tox 12%, SW480 rereplic inconclusive, KB-3-1 cytotox inconclusive and KB-V1 cytotox inactive.
For CC(C)CCn1c(=O)c(C(=O)Nc2ccccc2S(N)(=O)=O)c(O)c2ccccc21 the results were HT1080 IDH1KD tx inconclusive, MCF10A rereplic inconclusive, HT1080-NT tox -22%, SW480 rereplic inconclusive, KB-3-1 cytotox 3.7µM* and KB-V1 cytotox 2.9µM*.
For CCCCn1c(=O)c(C(=O)Nc2cnccn2)c(O)c2ccccc21 the results were HT1080 IDH1KD tx -28%, MCF10A rereplic inconclusive, HT1080-NT tox -19%, SW480 rereplic 0%, KB-3-1 cytotox 7.3µM* and KB-V1 cytotox inconclusive.
`CCOC(=O)C(O)(c1ccc(NC(=S)NC(=O)c2ccc(Cl)cc2Cl)c(C)c1)C(F)(F)F` (stereo unspecified) gave HT1080 IDH1KD tx 23µM*, MCF10A rereplic inconclusive, HT1080-NT tox 16µM*, SW480 rereplic 22%, KB-3-1 cytotox inconclusive and KB-V1 cytotox inconclusive.
For COCCN1C(=O)NC(=O)/C(=C\c2ccc(F)cc2)C1=O the results were HT1080 IDH1KD tx -4%, MCF10A rereplic 5.2µM*, HT1080-NT tox 4%, SW480 rereplic -5%, KB-3-1 cytotox inactive and KB-V1 cytotox inactive.
Screening ClCCN(CCCl)c1ccc(C=Cc2ccncn2)cc1 returned HT1080 IDH1KD tx -4%, MCF10A rereplic 15µM*, HT1080-NT tox -5%, SW480 rereplic inconclusive, KB-3-1 cytotox inactive and KB-V1 cytotox inactive.
Screening CCCCc1nc2ccccc2c(=O)n1-c1cccc(OC)c1 returned KB-3-1 cytotox inactive and KB-V1 cytotox inactive.
